From PubChem
ALR inh: blocks human ALR sulfhydryl oxidase activity; purified ALR, DTT oxidation, H2O2 HRP-luminol luminescence; P55789; 290,000 compounds, 3.8% hits; AID 485317; inhibition, % (test concentration not listed);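 active means mean replicate inhibition above about 79%, with every replicate also reaching it, limit read from the data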
Target sequence (P55789 whole entry, looked up): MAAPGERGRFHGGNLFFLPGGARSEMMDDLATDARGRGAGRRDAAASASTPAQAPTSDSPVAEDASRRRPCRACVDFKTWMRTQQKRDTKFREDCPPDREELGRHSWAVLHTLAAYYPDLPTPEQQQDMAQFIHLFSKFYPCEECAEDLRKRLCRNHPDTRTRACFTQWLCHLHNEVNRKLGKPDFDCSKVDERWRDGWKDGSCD
HIF activator: HIF pathway transcriptional activation; AID 1910; U2OS HRE-luciferase reporter, luminescence; normalized: DMSO 0%, desferrioxamine 100%; activation, % at 7.5 µM (by protocol); 300,000 compounds, 0.32% hits;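 active means mean activation of at least 10% of the iron chelator positive control signal, with at least half of replicates also reaching 10%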
M18AAP inhibitor: blocks P. falciparum M18 aspartyl aminopeptidase; recombinant PfM18AAP, H-Glu-NHMec fluorogenic cleavage; inhibition, % at 7.35 µM; 290,000 compounds, 1.2% hits;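 active means inhibition above the campaign mean inhibition over all tested compounds plus 3 SD, cut at about 28% in these data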;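 further: 0% = plate median of test compound wells and 100% = 2 mM ZnCl2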
Mot1-301 SUMO: inhibitors of SUMOylation pathway: yeast Mot1-301 growth rescue; S. cerevisiae Mot1-301 growth rescue, ATP luminescence, 38.5C; percent above DMSO median, 100 means doubled; growth rescue, % at 18.8 µM; 320,000 compounds, 1% hits; AID 2716;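 active means every valid replicate shows activation above 250% relative to neutral control wells; inactive means the rest, any valid replicate at or below 250%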;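 further: OY570 slx delta 5 strain wells were the positive control but not used for scaling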
Starred values were filed as active, the others as inactive; · = no result given. Compounds with a hit are over-represented: about 5.3% of the library has one in this group of screens.

SMILES	ALR inh	HIF activator	M18AAP inhibitor	Mot1-301 SUMO
Cc1ccc(C)c(C(=O)COC(=O)C2CCN(c3ccc(C(F)(F)F)cn3)CC2)c1	-17.5	-0.5	·	-4.6
Cc1ccc(/C=N/NC(=O)CN2CCN(Cc3ccccc3Cl)CC2)o1	-6.7	143.2*	6.2	-5.3
Cc1cc(=O)oc2cc(OCC(=O)NCCc3ccccc3)ccc12	1.7	-0.8	1.8	13.6
O=C(N/N=C/c1ccc(Cl)cc1Cl)c1cccc(N2CCCC2=O)c1	-1.6	-12.6	-3.8	203.1
Cc1cc(C)c2[nH]c(=S)cc(C)c2c1	4.3	-0.7	20.0	-5.2
COc1cc(-c2nc3cnccn3c2Nc2c(C)cccc2C)ccc1O	98.4*	-0.1	12.5	0.4
O=C1CSC(=NC2CCCCC2)N1	97.9*	0.0	7.3	-44.9
O=C(NNC(=O)c1ccc(Br)o1)c1ccc(NC(=O)c2ccccc2)cc1	50.1	-0.4	2.3	10.7
CN1CCN(C2Cc3cc(F)ccc3Sc3ccc(Cl)cc32)CC1 (configuration not stated)	-11.0	1.0	·	-7.2
O=C(NCc1ccccn1)c1ccc2c(c1)N(Cc1ccccc1)CCS2	98.1*	0.1	6.1	195.8
COc1ccc(N=c2scc(C)n2CCCN2CCCC2=O)cc1	99.7*	-0.4	12.7	2.1
CC(Oc1ccc2ccc(=O)oc2c1)C(=O)NCCN1CCOCC1 (configuration not stated)	-4.0	60.5*	-8.1	-7.5
N#Cc1c(N)n[nH]c1-c1cc2c([nH]1)CCCC2	98.4*	0.3	-0.1	1.1
O=C(c1ccccc1)c1cccn1CC(=O)N1CCN(c2ccccc2)CC1	96.8*	-0.3	6.2	-4.1
CC(=O)Nc1ccc(N)cc1	89.4*	·	·	-20.4
COc1ccc(N(CC(=O)Nc2ccc(C)c(C)c2)S(=O)(=O)c2c(C)noc2C)cc1	-28.4	-0.9	0.9	5.6
CCN(C(=O)COC(=O)c1ccccc1NC(=O)c1ccco1)C1CCS(=O)(=O)C1 (configuration not stated)	0.6	-1.3	2.9	417.5*
CCN1CCN(C2=C(NS(=O)(=O)c3ccccc3)C(=O)c3ccccc3C2=O)CC1	-11.6	-0.5	30.5*	13.1
COc1ccc(S(=O)(=O)Nc2ccc(S(=O)(=O)N3CCCC3)cc2)cc1	-2.4	-0.3	-1.5	10.0
CCN(CCCNC(=O)CCNC(=O)Cn1cnc2ccccc2c1=O)c1ccccc1	98.9*	-0.2	3.4	-3.7
COc1ccc(S(=O)(=O)Cc2ccc(C(=O)N3CCN(c4cccc(C)c4)C(C)C3)o2)cc1 (configuration not stated)	93.5*	·	-0.3	-2.2
Cn1c(=O)c2c(nc(NCC3CCCC(CN)C3)n2Cc2ccc(Cl)cc2Cl)n(C)c1=O (configuration not stated)	17.4	6.7	0.2	-3.7
O=C1CCCC2=C1C(Cc1ccccc1)C1=C(CCCC1=O)O2	-29.1	350.7*	-14.8	37.6
OCCN1CCN(c2cc(-c3ccccc3)c3ccccc3n2)CC1	-1.6	1.2	2.5	-30.2
CCc1c(O)cc2n(c1=O)-c1ccc(Cl)cc1C2(C)C	20.0	-0.9	5.5	24.8
SMILES	ALR inh	HIF activator	M18AAP inhibitor	Mot1-301 SUMO
CCSc1nc(-c2cccs2)nc2ccccc12	3.3	0.2	-13.9	222.1
O=C(NC(Cc1ccccc1)C(=O)O)/C(=C/c1ccc([N+](=O)[O-])cc1)NC(=O)c1ccccc1 (configuration not stated)	96.2*	-1.5	17.0	38.6
CC(Oc1ccc(Cl)cc1)C(=O)N(C)CC(=O)Nc1ccc(N2CCOCC2)cc1 (configuration not stated)	92.6*	-0.2	1.1	1.5
CCOC(=O)C1CCN(Cc2cnc(Oc3ccc(Cl)cc3C)s2)CC1	-2.4	0.2	-2.0	116.8
CC1CCCN(C(=S)Nc2ccc(F)cc2)C1 (configuration not stated)	-1.9	0.2	2.9	-13.0
CCc1ccc(NC(=O)N(CCN2CCOCC2)Cc2ccc3c(c2)CCCN3CC)cc1	98.5*	1.7	9.2	-12.1
O=C(NC(=S)NCc1ccccc1)c1cccc(Cl)c1	0.9	-0.2	5.3	16.7
CC(=O)Nc1nc2cc3c(cc2s1)OCCO3	-11.2	1.4	4.9	-12.5
COc1ccc(C(=O)N/N=C\c2coc3ccccc3c2=O)cc1	·	0.4	20.4	8.4
CC(C)(Oc1ccc(Cl)cc1)C(=O)O/N=C(\N)c1ccncc1	7.3	1.1	6.1	-19.7
COc1ccc(CC(=O)NCc2n[nH]c(=S)n2C)cc1	96.6*	0.5	3.9	5.4
NC(=S)NNc1c(F)c(F)c(F)c(F)c1F	97.5*	1.2	14.8	-0.3
O=C(CCN1CCc2ccccc2C1)c1ccc2c(c1)OCCO2	97.8*	-0.1	-9.2	16.1
CCC1(c2ccc(Cl)cc2)NC(=S)N(c2ccccc2)N1 (configuration not stated)	94.5*	3.9	11.8	32.6
COc1ccc(N2C(=O)C3CCCN3C2=O)cc1 (configuration not stated)	-6.8	-0.2	4.0	202.2
O=c1oc2ccccc2cc1-c1ccc(O)cc1	94.5*	3.1	3.1	1.1
COc1cc(-c2nc(C)c(C(C)=O)n2O)ccc1OCC(=O)Nc1ccc(Cl)cc1	6.5	-0.1	-1.2	15.5
O=C(COC(=O)CCc1ccccc1)Nc1ncc(Cl)cc1Cl	-7.0	0.0	-4.1	2.3
Nc1ccc(-c2cc3ccccc3oc2=O)cc1	40.4	-1.8	-2.0	22.6
Cc1n[nH]c(=O)nc1Nc1ccc(O)cc1	89.2*	0.0	4.6	31.1
O=C(Nc1ccccc1N1CCCC1)c1cccnc1	98.4*	-0.1	-6.9	-22.1
COC(=O)CC1C(=O)NCCN1C(=O)CSc1nc2ccccc2s1 (configuration not stated)	98.9*	0.8	14.6	-11.8
Cc1ccc(-c2nc(-c3ccncc3)no2)cc1C	-6.0	1.7	-1.7	31.3
CCn1c(-c2cc3ccccc3cc2O)n[nH]c1=S	98.7*	-0.1	-2.8	0.7
O=C(CSc1nnc(-c2ccccc2)o1)NC1CCS(=O)(=O)C1 (configuration not stated)	-3.8	-0.2	-6.3	-14.2
O=C(N/N=C/c1ccc(C(F)(F)F)cc1)c1ccc(O)cc1	·	4.1	-3.5	·
CC(C)c1ccc(NC(=O)CSc2nc(=O)[nH]c3c2CCCC3)cc1	-335.0	-1.4	·	-12.5
Cc1ccc(S(=O)(=O)Nc2cc(C(C)C)c(O)cc2C)cc1	96.6*	-0.3	-20.2	-8.0
CCOc1ccc(NC(=O)c2ccc(-n3cccn3)nc2)cc1	0.6	-0.2	0.3	-37.1
